Data as given in PubChem BioAssay (NCATS).
Records with an inconclusive call do not appear. Activity calls are given as the source filed them. Calls follow the shape of the dose curve; as a rule, active = well fitted curve in the direction sought with a large enough effect; inconclusive = small, poorly fitted or top-dose-only effect, or another doubt; inactive = no such curve, though single readings can be large; an effect the other way counts as inactive or inconclusive.

Experiments:
[1] = Viability qHTS for spleen associated tyrosine kinase inhibitor (SYKi) drug resistant MV4-11 cells (AID 1963824); also: nearly all actives have a fitted effect of over 35% in size
In short: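 SYK-inhibitor-resistant MV4-11 AML cells were seeded at 500 per well onto compound and cultured 72 hours (37 °C, 5% CO2). CellTiter-Glo was then added, and after 10 min at room temperature, luminescence gave viability.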

[2] = Cellular viability qHTS for adrenocortical cancer (ACC) cell line SW-13 (AID 1963989); conditions: SW-13 ACC cells viability, CellTiter-Glo, 48 h; activity (max response): hits give low values; also: nearly all actives have a fitted effect of over 65% in size
In short: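 Viability was read as CellTiter-Glo luminescence after 48 h compound treatment (up to 46 uM final) of SW-13 cells grown serum-free; titration curves were fit with a four-parameter logistic model to give IC50 and efficacy.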

[3] = Cellular viability qHTS for adrenocortical cancer (ACC) cell line NCI-H295R (AID 1963990); also: nearly all actives have a fitted effect of over 60% in size
In short: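 CellTiter-Glo ATP luminescence, read 48 h after compound addition, measured viability of NCI-H295R adrenocortical cells grown serum-free with ITS. Final concentrations spanned up to 46 uM. Data normalized to DMSO and doxorubicin, fitted for IC50 and maximal response.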
Potency is read from the fitted curve at half-maximal effect.

SMILES	Potency [1]	Potency [2]	Potency [3]
C=CCNC1=C2CC(C)CC(OC)C(O)C(C)/C=C(\C)C(OC(N)=O)C(OC)/C=C/C=C(\C)C(=O)NC(=CC1=O)C2=O (stereo not drawn)	0.332 µM (active)	3.16 µM (active)	10 µM (active)
COc1cc(NS(C)(=O)=O)ccc1Nc1c2ccccc2nc2ccccc12	0.468 µM (active)		8.91 µM (active)
COC1CC(C(=O)c2ccc3c(N)ncc(-c4ccc(-c5cnn(C)c5)cc4)c3n2)C1 (stereo not drawn)	0.296 µM (active)		inactive
OCc1c[nH]c2ccccc12	24.3 µM (active)		22.4 µM (active)
CC(=O)Oc1ccc2c(c1)CC[C@@H]1[C@@H]2CC[C@]2(C)[C@@H](O)CC[C@@H]12	15 µM (active)		18.4 µM (active)
CCCCCCCCCCCCCCNCCO	16.8 µM (active)		23.1 µM (active)
CCN(C)S(=O)(=O)Nc1ccc(F)c(C(=O)c2c[nH]c3ncc(-c4cnc(C5CC5)nc4)cc23)c1F	4.68 µM (active)		28.2 µM (active)
O=C(c1ccc(NS(=O)(=O)c2cccc3cccnc23)cc1)N1CCN(CC2CC2)CC1	inactive		inactive
CCN(CC)CCNc1ccc(CO)c2sc3ccccc3c(=O)c12	3.76 µM (active)		1.03 µM (active)
CC(=O)Nc1cc(Oc2ccc3c(nc(Nc4ccc(F)cc4F)n3C)c2C)ccn1	1.66 µM (active)		2.24 µM (active)
COC(=O)C1=C(C)NC(C)=C(C(=O)OC(C)(C)CN(C)CCC(c2ccccc2)c2ccccc2)C1c1cccc([N+](=O)[O-])c1 (stereo not drawn)	9.44 µM (active)		20.6 µM (active)
